Most compounds without a hit are left out; they make up all but 21% or so of the library.
DT40 TDP1 CPT: growth inhibition of DT40 Tdp1-/-;hTDP1 cells with camptothecin (screen for TDP1 inhibitors). Potency, µM (highest dose often 46.2 µM), for inactives: at the top dose activity change, negative = growth inhibition, usual class: inhibitors. chicken DT40 Tdp1-/-;hTDP1 cells + 20 nM CPT, ATP luminescence, 48 h. 420,000 compounds, 12% hits; note: potency is the fitted concentration of half-maximal effect; nearly all actives have a fitted effect of over 55% in size
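Chicken DT40 Tdp1-/- cells stably complemented with human TDP1 were seeded at 400 cells/well in medium containing 20 nM camptothecin, exposed to pin-transferred compounds, and grown at 37 °C for at least 48 hr. Viability was read as ATP luminescence.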
Gal4-VP16 FLuc: inhibits Gal4-VP16 luciferase reporter, ROR gamma counter-screen | AID 2546 | Potency, µM (highest dose often 53.6 µM), without a hit: at the highest dose activity, negative = inhibition, most hits filed as inhibitors | 310,000 compounds, 3.5% hits | Drosophila S2 Gal4-VP16 UAS-luciferase, luminescence, 20 h;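 note: Gal4-VP16 expression switched on by copper sulfate through the metallothionein promoter; potency is the fitted concentration of half-maximal effect; nearly all actives have a fitted effect of over 50% in size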
ELG1 DNA repair: inhibitors of ELG1-dependent DNA repair in HEK293T cells | HEK293T ELG1-luciferase reporter, luminescence, 16 h; DNA damage induced by 5-fluorouridine | 330,000 compounds, 2.3% hits | AID 504467 | Potency, µM (titrated, usually from 46.1 µM), without a hit: at the top dose activity change, negative = inhibition, most hits filed as inhibitors; note: potency is the fitted concentration of half-maximal effect; nearly all actives have a fitted effect of over 55% in size
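HEK293T cells expressing luciferase-tagged ELG1 (2,000/well) received 5-Fluorouridine plus compound or DMSO for 16 hr at 37 °C. Luciferase was read by ONE-Glo luminescence after 30 min at room temperature.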
DT40 TDP1 no CPT: qHTS for Inhibitors of human tyrosyl-DNA phosphodiesterase 1 (TDP1): qHTS in cells in absence of CPT; DT40 Tdp1-/- hTDP1 cells, no CPT, ATP luminescence, 48 h; Potency, µM (highest dose often 46.2 µM), for inactives: at the highest dose activity change, negative = growth inhibition, actives largely listed as inhibitors; 420,000 compounds, 15% hits; AID 686978, 2013; note: potency is the fitted concentration of half-maximal effect; nearly all actives have a fitted effect of over 55% in size
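Chicken DT40 Tdp1-/- cells stably complemented with human TDP1 were seeded at 400 cells/well with DMSO in place of 20 nM camptothecin. After compound pinning, cells grew at least 48 hr at 37 °C; viability read by CellTiter-Glo luminescence.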
RORg inh: ROR gamma (mouse) transcription inhibition; P51450; Drosophila S2 Gal4-RORgamma UAS-luciferase reporter, 20 h; Potency, µM (titrated, usually from 53.6 µM), inactives show at the top dose activity change, negative = inhibition, actives largely listed as inhibitors; 310,000 compounds, 5.4% hits; note: potency is the fitted concentration of half-maximal effect; nearly all actives have a fitted effect of over 60% in size
Target sequence (P51450 whole entry, looked up, the tested form may be a part): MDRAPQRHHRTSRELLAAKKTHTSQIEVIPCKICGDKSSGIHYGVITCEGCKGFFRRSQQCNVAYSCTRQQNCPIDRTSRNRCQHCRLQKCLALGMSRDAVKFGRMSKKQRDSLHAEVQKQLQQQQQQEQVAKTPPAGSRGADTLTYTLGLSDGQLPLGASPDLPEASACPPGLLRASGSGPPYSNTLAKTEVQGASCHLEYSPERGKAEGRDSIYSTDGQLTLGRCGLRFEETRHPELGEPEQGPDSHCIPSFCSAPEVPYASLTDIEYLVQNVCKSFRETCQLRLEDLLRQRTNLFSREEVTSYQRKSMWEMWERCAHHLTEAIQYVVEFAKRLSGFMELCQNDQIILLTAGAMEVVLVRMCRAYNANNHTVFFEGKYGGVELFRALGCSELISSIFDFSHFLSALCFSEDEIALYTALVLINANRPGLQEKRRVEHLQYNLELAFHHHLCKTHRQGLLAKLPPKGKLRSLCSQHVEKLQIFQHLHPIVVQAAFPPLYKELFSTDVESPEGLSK
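Schneider cells (Drosophila), stable Gal4 DBD–ROR gamma + UAS-luc; 1 hr cmpd preincubation; Cu2+ induction 700 uM final; 20 hr ambient; luminescence.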
IL1B secr inh: blocks inflammasome-driven IL-1 beta release. THP-1 LPS/ATP IL-1B secretion, AlphaLISA, 16 h; stronger effect = lower value. activity change, % at 57.5 µM. 360,000 compounds, 4.7% hits; in the data active = activity change below about -50%; inconclusive = mostly about -30% to -49%
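Secreted IL-1B measured by AlphaLISA bead assay after 16 h compound exposure of THP-1 cells; compounds (final up to 57.5 uM) added 1 h before LPS (250 ng/mL) and ATP (1.25 mM) stimulation; lower signal means less secretion.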
Starred values were filed as active, the others as inactive; ? = inconclusive; · = no result given; [ ] = another dose, or the depositor's remark. Unless noted, calls come from the whole dose curve; as a rule, active = well fitted curve in the direction sought with a large enough effect; inconclusive = small, poorly fitted or top-dose-only effect, or another doubt; inactive = no such curve, though single readings can be large; an effect the other way counts as inactive or inconclusive. % is set by controls: 0 for no effect and ±100 for the full control effect.

SMILES	DT40 TDP1 CPT	Gal4-VP16 FLuc	ELG1 DNA repair	DT40 TDP1 no CPT	RORg inh	IL1B secr inh
CCOC(=O)C(=CNc1ccc(NC2=NCC(C)(C)S2)cc1)C(=O)OCC	18.4µM*	9.6%	?	9.2µM*	-60.9%	?
CCc1ccc(-n2cc(-c3ccc([N+](=O)[O-])cc3)[nH]c2=S)cc1	3.1%	?	27.0%	-4.8%	11.2µM*	-25.9
CCOC(=O)Cc1csc(Nc2c(C)n(C)n(-c3ccccc3)c2=O)n1	-9.5%	5.1%	-0.9%	-12.8%	6.3%	24.9
O=C(COC(=O)c1cc([N+](=O)[O-])ccc1N1CCOCC1)Nc1ccccc1OC(F)F	-25.6%	·	?	-22.2%	·	-0.4
Cc1nn2c(SCC(=O)c3cccs3)cc(C(C)(C)C)nc2c1-c1ccccc1	?	7.08µM*	?	?	10µM*	26.2
COc1cc(/C=N/O)ccc1OCc1ccccc1Cl	-26.4%	5.01µM*	?	?	1µM*	-25.5
Cc1cc(Br)ccc1OCCCCNCCO	23.1µM*	0.9%	-4.4%	20.6µM*	-1.0%	-29.9
COCCCNc1nc(NCc2cccc(Cl)c2)c2cnn(C)c2n1	?	·	·	18.4µM*	·	·
Cc1ccc(C(=O)Nc2cccc(C(=O)NC3CCCC3)c2)cc1	?	19.4%	-5.2%	16.4µM*	26.2%	-10.2
O=C(O)CCSc1ncnc2sc(-c3ccccc3)cc12	-19.0%	5.01µM*	-3.6%	2.3%	1.78µM*	7.7
Cc1cc(C)c2cc(C#N)c(N3CCCN(S(=O)(=O)c4ccccc4)CC3)nc2c1	-6.9%	·	·	?	·	29.3
O=S(=O)(NCc1ccccc1)c1ccc(Br)c2nsnc12	4.5%	1.5%	-6.6%	-25.6%	16.8%	-72.0*
CCN(CC)C(=O)c1cccc(-c2csc(C(C)(O)c3cccc(F)c3)n2)c1 (stereo not drawn)	18.4µM*	·	·	23.1µM*	·	-22.8
COc1ccccc1C(=O)Nc1cccc(SC)c1	-3.8%	?	?	-9.7%	22.5%	11.5
C[C@]12CC[C@H](O)CC1=CCC1C2CC[C@@]2(C)C1CC[C@@H]2NCc1ccccc1 (stereo partly drawn)	20.6µM*	·	·	20.6µM*	·	16.9
CCn1cc(C(=O)O)c(=O)c2cc(F)c(N3CCN(S(=O)(=O)c4ccc(NC(C)=O)cc4)CC3)cc21	-27.4%	-4.8%	6.8%	?	9.4%	0.0
Cc1cccc(CNC(=O)c2cnn(-c3nccc(-c4cccs4)n3)c2C2CC2)n1	5.1%	·	·	-16.5%	·	·
CC1CC(=O)c2c(cc3c(-c4c(O)cc(O)c5c(O)c6c(cc45)OC(C)CC6=O)c(O)cc(O)c3c2O)O1 (stereo not drawn)	1.03µM*	12.6µM*	?	1.3µM*	5.01µM*	3.4
Cc1ccc(NC(=O)C(=O)NCCCN2CCOCC2)cc1C	2.9%	·	·	4.7%	·	·
COc1cccc(/C=C2\SC(=S)N(CCCC(=O)Nc3cccc(C(=O)O)c3)C2=O)c1	2.5%	·	·	-11.7%	·	24.5
CCn1c(CNC(=O)c2cccc(C)c2)nnc1SCC(=O)NC1=NCCS1	1.8%	-0.6%	6.5%	?	-15.1%	18.7
COc1ccc(S(=O)(=O)N(CC(=O)Nc2ccc(S(=O)(=O)N3CCOCC3)cc2)c2ccccc2)cc1	-68.2%	3.8%	?	0.164µM*	?	19.2
NC(=O)c1cccc(-c2coc3c(C(=O)NCc4ccccc4)cccc23)c1	?	·	·	18.4µM*	·	-22.4
CCCNC(=O)OCc1cccnc1Sc1ccc(C)cc1	?	-8.0%	?	14.6µM*	?	3.5
COc1ccc(C(=O)NNC(=S)NC(=O)c2ccco2)cc1	5.17µM*	4.4%	1.3%	8.2µM*	-12.5%	122.5
SMILES	DT40 TDP1 CPT	Gal4-VP16 FLuc	ELG1 DNA repair	DT40 TDP1 no CPT	RORg inh	IL1B secr inh
CCc1ccc(/C=C2/SC(=S)N(CCC(=O)Nc3cccnc3)C2=O)cc1	?	·	-4.3%	-28.1%	·	28.3
COc1ccccc1CNC(=O)Cn1c(=O)oc2cc(S(=O)(=O)NCc3ccccc3)ccc21	10.3µM*	·	·	18.4µM*	·	·
Cc1cc(S(=O)(=O)N2CCN=C2c2ccccc2)ccc1F	-16.3%	?	-2.5%	-9.7%	-34.5%	-7.6
COc1cc(/C=N/Nc2ccc(C(=O)O)cc2)ccc1O	1.2%	2.24µM*	?	10.0%	2.82µM*	6.5
CC(C)(C)NC(=O)C(c1ccncc1)n1c(=O)c(-c2cc3ccccc3[nH]2)nc2ccccc21 (stereo not drawn)	23.1µM*	·	·	16.4µM*	·	-123.1*
CCn1c(=O)c2c(nc3n2CCCN3CCc2ccc(OC)c(OC)c2)n(C)c1=O	-24.2%	-11.5%	?	?	11.3%	3.9
CCCc1cc(=O)oc2cc(C)cc(OCC(=O)NCc3cccnc3)c12	-2.1%	-2.6%	0.0%	-4.2%	-9.4%	-12.2
COCCNC(=O)C1(CC(C)C)C=CCN1C(=O)OC (stereo not drawn)	·	28.1%	·	·	32.8%	·
O=C(Nc1ccc(-n2cc(Br)cn2)cc1)c1ccncc1	-19.8%	-0.9%	-19.8%	-26.5%	?	29.8
CCOc1ccccc1N1CCN(C(=O)c2cccs2)CC1	-26.3%	-0.5%	0.3%	-19.1%	-23.0%[1.91 µM]	-11.0
CCN(CC)CCCNC(=O)CSc1c2c(nc3cc(Cl)ccc13)CCCC2	8.2µM*	-11.0%	?	5.8µM*	11.2%	0.0
COc1ccc(S(=O)(=O)N(C)C[C@H]2Oc3ccc(NC(=O)Cc4cn(C)c5ccccc45)cc3C(=O)N([C@@H](C)CO)C[C@@H]2C)cc1	?	·	?	14.6µM*	·	-2.1
Cc1nc2ccccn2c1C(=O)NNC(=S)Nc1ccccc1	5.1%	2.9%	13.0%	-6.9%	-22.2%	9.6
CC(C)(C)NC(=O)C[C@H]1C[C@H](C(=O)N2CCCCC2)[C@@]2(C)c3[nH]c4ccc(Cl)cc4c3CCN2C1=O	23.1µM*	·	?	20.6µM*	·	-23.5
COc1cccc(CNC(=O)C2=C(C)C(=O)OC23CCN(C(C)=O)CC3)c1OC	0.9%	·	·	-22.9%	·	·
CCOC(=O)c1cnc(SCC(=O)Nc2cc(C(F)(F)F)ccc2N2CCOCC2)nc1N	-25.3%	-5.2%	8.3%	-11.3%	-39.9%	0.9
O=C(CNCC1CCCO1)Nc1ccc([N+](=O)[O-])cc1C(=O)Nc1ccccc1F (stereo not drawn)	-28.9%	-3.0%	?	2.7%	10.6%	0.0

Assay outcomes as filed in PubChem BioAssay.
